Test results reported in PubChem BioAssay AID648 (SRMLSC, 2007).
Screen size: about 86,000 compounds; about 920 (1.1%) were called active.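 The calls were made as follows: active = viability at or below 30%; inactive = viability above 30%.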 The sample as a whole holds a higher share of actives than the screen did.

Assay: endothelial cell growth inhibition – HUVEC, 384-well, primary screen (AID 648);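 also: 100% = median luminescence of DMSO-only cell control wells on each plate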
Details: HUVEC proliferation, CellTiter-Glo luminescence, 72 h; active compounds read low; screened at 10 µM (by protocol)
In the case of c1ccc(-c2nc(NCc3ccco3)c3ccccc3n2)cc1, the viability is reported as 85.5% (inactive).
In the case of CCc1c(-c2ccccc2)nc(N)c(C#N)c1-c1cccs1, the viability is reported as 102% (inactive).
For Nc1c(C(=O)NCc2ccccc2)sc2nc3c(cc12)C(=O)CCC3, the viability was 84.8% (inactive).
With COc1cc(CC(=O)NCc2cccs2)cc(OC)c1OC the viability was 98.3% (inactive).
In the case of CCN(CC)CCn1c2ccc(Cl)cc2c2nc(C)sc21, the viability is reported as 87.5% (inactive).
For CC1(C)NC(=O)N(CCCCSc2ccc(Cl)cc2)C1=O, the viability was 97.1% (inactive).
For COc1ccc(-c2cc(C(F)(F)F)nc(NCc3cccnc3)n2)cc1, the viability was 88.9% (inactive).
With Cc1noc(/C=C/c2ccco2)c1S(=O)(=O)N1CCC(C(=O)N2CCc3ccccc32)CC1 the viability was 93.3% (inactive).
For CCNS(=O)(=O)c1ccc(NC(=O)Nc2cccc(OC)c2)cc1, the viability was 72.2% (inactive).
With COc1cc2c(cc1OC)C(C(C)C)=NC(C)(C)C2 the viability was 90.5% (inactive).
With CCCOc1ccc(N2C(=O)CC(N(CCc3ccc(S(N)(=O)=O)cc3)C(C)=O)C2=O)cc1 (configuration not stated) the viability was 98% (inactive).
For C=CCn1c(N)c(C(=O)OCC(C)C)c2nc3ccccc3nc21, the viability was 66.4% (inactive).
For N=c1c2c(-c3ccccc3)c(-c3ccccc3)n(Cc3ccccc3)c2ncn1CCCO, the viability was 1.91% (active).
For Cc1ccccc1N1CCN(CCCOc2ccc3c(C)cc(=O)oc3c2)CC1, the viability was 25.2% (active).
In the case of COc1ccc(-c2cc3nc(C)c(CCC(=O)NC(C)CCc4ccco4)c(C)n3n2)c(OC)c1 (configuration not stated), the viability is reported as 88.3% (inactive).
In the case of CN1CCN(CC(=O)Nc2sc3c(c2C#N)CCC(C(C)(C)C)C3)CC1 (configuration not stated), the viability is reported as 2.13% (active).
With OC(COc1ccccc1)Cn1cc(Br)cn1 (configuration not stated) the viability was 99.8% (inactive).
With Cc1nnc(SCC(=O)N2CCN(c3ccccc3)CC2)n1-c1ccccc1 the viability was 93.5% (inactive).
With O=C(O)[C@@H]1CCCN1c1ncnc2sc3c(c12)CCC3 the viability was 99% (inactive).
With Cc1nc2cc(-c3ccc(F)cc3)nn2c(N2CCOCC2)c1C the viability was 98.8% (inactive).
With Cc1cccc2nc(CSc3nc4[nH]ncc4c(=O)n3-c3cccc(Cl)c3)cc(=O)n12 the viability was 76.9% (inactive).
With Oc1c(CN2CCN(c3ccc(F)cc3)CC2)cc(Cl)c2cccnc12 the viability was 5.81% (active).
For Cc1c(C=O)c2ccccn2c1C(=O)c1ccncc1, the viability was 97% (inactive).
In the case of CC(Oc1ccc(Cl)cc1)c1ccnn1S(C)(=O)=O (configuration not stated), the viability is reported as 73.7% (inactive).
In the case of CCC1(CC)Cc2ccccc2-c2nc3ccccc3c(=O)n21, the viability is reported as 102% (inactive).
For O=S(=O)(NC1CCCCC1)c1ccc(F)c2ccccc12, the viability was 81.9% (inactive).
For O=C1CSC2=NCN(c3ccccc3)CN12, the viability was 93.5% (inactive).
With CCCCCCNC(=O)CSc1nccn1Cc1ccccc1 the viability was 80.6% (inactive).
With COc1ccccc1/C=C/C1=NC(=C\N(C)C)/C(=O)O1 the viability was 90.8% (inactive).
In the case of Cc1ccc(CNC(=O)CCNS(=O)(=O)c2cccc3nonc23)cc1, the viability is reported as 95.1% (inactive).
For Cc1ccc(-c2csc(SCC(=O)Nc3cc(C)on3)n2)cc1, the viability was 100% (inactive).
With O=C(O)CCN=C1CCc2ccccc2N1 the viability was 95.7% (inactive).
In the case of O=C(NC1CCCCC1)c1ccc(CNc2c(N3CCOCC3)c(=O)c2=O)cc1, the viability is reported as 105% (inactive).
With COC(=O)c1nc2ccccc2s1 the viability was 93.3% (inactive).
In the case of O=C(Cc1cccc2ccccc12)Nc1ccc2oc(-c3ccccc3)nc2c1, the viability is reported as 49.6% (inactive).
For C=C(C)COc1ccc(-c2n[nH]c(C)c2-c2ccccc2)c(O)c1, the viability was 54% (inactive).
With CC(=O)Nc1ccc(NC(=O)CSCc2cnn(-c3ccccc3)c2-n2cccc2)cc1 the viability was 89.5% (inactive).
With Cc1cc(N)n2nc(-c3ccc(C(C)(C)C)cc3)cc2n1 the viability was 24.9% (active).
In the case of COc1ccc(-c2nnc(SCC(=O)c3ccco3)n2-c2ccccc2)cc1, the viability is reported as 92.6% (inactive).
For Cc1sc2nc(SCC(N)=O)n(C)c(=O)c2c1C, the viability was 98.6% (inactive).
With O=C1CCCc2c1[nH]c1ccc(Br)cc21 the viability was 16.3% (active).
With Cc1cc(N2CCN(S(=O)(=O)c3ccc(C)c(C)c3)CC2)c2ccccc2n1 the viability was 81.6% (inactive).
In the case of Cc1nc(Nc2ccc3c(c2)OCCO3)c2nnn(Cc3ccccc3Cl)c2n1, the viability is reported as 29.5% (active).
In the case of COc1ccc(N2CCN(Cc3ccc(Br)s3)CC2)cc1, the viability is reported as 108% (inactive).
For COC(=O)c1ccccc1NC(=O)Cc1ccccc1OC, the viability was 91.1% (inactive).
In the case of CCC(=O)Nc1sc(C(=O)N2CCCCC2)c(C)c1C#N, the viability is reported as 98.7% (inactive).
In the case of OC(CNCC1CCCO1)Cn1c2ccc(Br)cc2c2cc(Br)ccc21 (configuration not stated), the viability is reported as 3.17% (active).
For O=C(O)CSc1nccn1-c1cccc(Cl)c1, the viability was 105% (inactive).
In the case of COC(=O)c1sc(=S)n(-c2ccc(Cl)cc2)c1C, the viability is reported as 90% (inactive).
With CCc1nnc(NC(=O)CSc2nc3ccccc3c(=O)n2CCCOC)s1 the viability was 90.7% (inactive).
With CCOc1ccc(Nc2oc(Cc3ccccc3)nc2C#N)cc1 the viability was 104% (inactive).
In the case of COc1cc(/C=C(\C#N)c2nc3c(s2)CC(C)CC3)ccc1O (configuration not stated), the viability is reported as 83.7% (inactive).
In the case of CC(=O)Oc1cc2c(C(=O)NCCN3CCOCC3)c(C)oc2c2ccccc12, the viability is reported as 4.78% (active).
With CCSc1nc(-c2ccc(OC)cc2)cc(-c2ccc(OC)cc2)c1C#N the viability was 100% (inactive).
For CCC1(C)Cc2c(sc3[nH]c(=S)n(Cc4ccccc4)c(=O)c23)CO1 (configuration not stated), the viability was 7% (active).
For CCn1c(/C=C/c2ccc([N+](=O)[O-])o2)nc2ccccc2c1=O, the viability was 4.01% (active).
For CC(C)n1c(C(O)c2ccccc2)nc2ccccc21 (configuration not stated), the viability was 99.3% (inactive).
For COc1ccccc1C(=O)N1CC2(C)CC1CC(C)(C)C2 (configuration not stated), the viability was 94% (inactive).
In the case of O=[n+]1c2c(n([O-])c3cc(Br)ccc31)CCC2, the viability is reported as 94.2% (inactive).
With COCCNc1nc(-n2nc(C)cc2C)nc2sc3c(c12)CCCC3 the viability was 78% (inactive).
For O=C(CCN1c2ccccc2Sc2ccccc21)Nc1ccccc1, the viability was 84.5% (inactive).
In the case of Cc1ccc(C(=O)NCC2CCCO2)o1 (configuration not stated), the viability is reported as 106% (inactive).
